Test results published in PubChem BioAssay (NCATS).
A number with no mark means an inactive call. Records with an inconclusive call do not appear. Entries that show only a call come without a potency. Active and inactive are the calls of the source. Calls follow the shape of the dose curve; as a rule, active = well fitted curve in the direction sought with a large enough effect; inconclusive = small, poorly fitted or top-dose-only effect, or another doubt; inactive = no such curve, though single readings can be large; an effect the other way counts as inactive or inconclusive.

Assays:
[1] = qHTS Assay for Identification of Small Molecule Antagonists for Thrombopoietin (TPO) Signaling Pathway (AID 918); details: TPO-dependent cell signaling reporter, antagonist mode; also: potency is read from the fitted curve at half-maximal effect; nearly all actives have a fitted effect of over 60% in size
Procedure, shortened: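 Murine Ba/F3 cells stably expressing human TPO receptor and a Glycoprotein IIb promoter–luciferase reporter were IL-3-starved overnight, treated with compounds plus TPO (26 pM final, its EC50) for 24 hrs at 37 C, then read by luminescence.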

[2] = molecular target: Rap guanine nucleotide exchange factor 3 (Homo sapiens) (UniProt O95398); assay: Confirmatory qHTS for antagonist of cAMP-regulated guanine nucleotide exchange factor 3 (EPAC1) (AID 1645880); details: EPAC1 Rap1B-BODIPY-GDP exchange, fluorescence; series mostly up to 115 µM; also: nearly all actives have a fitted effect of over 55% in size
Procedure, shortened: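 Nucleotide exchange uses 100 nM EPAC1, 250 nM RAP1B-BODIPY-GDP and 50 uM GDP, with compounds in a concentration-titration series. After 5 min at room temperature, fluorescence (480 nm ex/540 nm em) is read every 5 min for 30 min. Data are normalized to control ATA and DMSO.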

[3] = molecular target: Rap guanine nucleotide exchange factor 4 (Homo sapiens) (UniProt Q8WZA2); assay: Confirmatory qHTS for antagonist of cAMP-regulated guanine nucleotide exchange factor 4 (EPAC2) (AID 1645885); details: EPAC2 Rap1B-BODIPY-GDP exchange fluorescence, biochemical; series mostly up to 114 µM; also: nearly all actives have a fitted effect of over 25% in size
[4] = molecular target: Rap guanine nucleotide exchange factor 3 (Homo sapiens) (UniProt O95398); assay: Counterscreen qHTS for agonist of cAMP-regulated guanine nucleotide exchange factor 3 (EPAC1) (AID 1645889); details: EPAC1 Rap1B-BODIPY-GDP exchange, fluorescence; series mostly up to 154 µM; also: nearly all actives have a fitted effect of over 40% in size
Procedure, shortened: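 Rap1B-BODIPY-GDP 250 nM + GDP 50 uM; cpds 7-pt, final 9.74 nM–152 uM (activator mode) or from 7.32 nM upwards (inhibitor mode); RT; FI 480/540 nm at 5 and 30 min, then ± cAMP, reread.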

[5] = Confirmation and Secondary Assay for Modulators of Hemoglobin Beta Chain Splicing at IVS2 654 locus (AID 910); details: HeLa EGFP-654 splicing reporter, GFP fluorescence, 48 h; series mostly up to 38.3 µM;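 also: HeLa cells stably carrying EGFP split by mutant beta-globin IVS2-654 intron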
Procedure, shortened: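 Readout: per-well total peak green fluorescence (488 nm ex, 500–520 nm em) from objects 5–250 µm, reflecting correct splicing of an EGFP-654 reporter. Compounds were applied for 2 days at 37 °C to overnight-plated HeLa EGFP-654 cells; controls were DMSO and 500 nM IVS2-654 PNA.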

[6] = Confirmation and Secondary Assay for Modulators of Hemoglobin Beta Chain Splicing at IVS2 705 locus (AID 930); details: HeLa EGFP-705 splicing reporter, GFP fluorescence, 48 h; series mostly up to 38.3 µM;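 also: HeLa cells stably expressing the EGFP-705 splicing reporter; GFP fluorescence per well restored by corrected splicing of the IVS2-705 intron in EGFP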
Procedure, shortened: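 Read-out: total peak GFP fluorescence per well (488 nm excitation, 500-520 nm emission) by laser-scanning cytometry. Cells: HeLa EGFP-705 splicing reporter, 2 days compound exposure in Optimem/2% FCS.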

Rap guanine nucleotide exchange factor 4 (Homo sapiens), sequence (Q8WZA2 whole entry, looked up): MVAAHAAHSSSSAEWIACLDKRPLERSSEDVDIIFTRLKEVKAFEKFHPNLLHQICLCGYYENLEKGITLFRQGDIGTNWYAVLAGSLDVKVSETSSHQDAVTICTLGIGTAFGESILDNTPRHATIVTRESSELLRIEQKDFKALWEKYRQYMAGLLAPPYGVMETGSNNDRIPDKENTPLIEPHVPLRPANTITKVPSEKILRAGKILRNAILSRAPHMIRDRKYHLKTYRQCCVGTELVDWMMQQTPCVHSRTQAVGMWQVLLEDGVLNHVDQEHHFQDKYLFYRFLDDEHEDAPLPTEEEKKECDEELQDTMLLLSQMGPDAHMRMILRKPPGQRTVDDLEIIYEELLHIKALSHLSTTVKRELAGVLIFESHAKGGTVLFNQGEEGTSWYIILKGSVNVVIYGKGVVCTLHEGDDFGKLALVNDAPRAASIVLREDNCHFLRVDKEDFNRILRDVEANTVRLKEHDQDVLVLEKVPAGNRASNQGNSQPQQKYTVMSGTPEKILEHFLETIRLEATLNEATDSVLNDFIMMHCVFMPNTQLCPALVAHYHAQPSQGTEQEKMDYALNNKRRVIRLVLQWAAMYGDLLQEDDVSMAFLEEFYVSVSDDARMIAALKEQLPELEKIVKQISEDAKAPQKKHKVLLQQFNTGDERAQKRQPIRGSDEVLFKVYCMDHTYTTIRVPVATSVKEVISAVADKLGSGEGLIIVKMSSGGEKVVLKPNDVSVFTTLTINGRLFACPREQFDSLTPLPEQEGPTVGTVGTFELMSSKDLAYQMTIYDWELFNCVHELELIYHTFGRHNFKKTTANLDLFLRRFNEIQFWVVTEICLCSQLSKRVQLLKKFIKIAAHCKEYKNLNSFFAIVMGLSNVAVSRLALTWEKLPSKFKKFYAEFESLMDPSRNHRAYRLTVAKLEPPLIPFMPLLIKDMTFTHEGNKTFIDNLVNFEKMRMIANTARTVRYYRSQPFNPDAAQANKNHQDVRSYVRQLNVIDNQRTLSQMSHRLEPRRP
Rap guanine nucleotide exchange factor 3 (Homo sapiens), sequence (O95398 whole entry, looked up): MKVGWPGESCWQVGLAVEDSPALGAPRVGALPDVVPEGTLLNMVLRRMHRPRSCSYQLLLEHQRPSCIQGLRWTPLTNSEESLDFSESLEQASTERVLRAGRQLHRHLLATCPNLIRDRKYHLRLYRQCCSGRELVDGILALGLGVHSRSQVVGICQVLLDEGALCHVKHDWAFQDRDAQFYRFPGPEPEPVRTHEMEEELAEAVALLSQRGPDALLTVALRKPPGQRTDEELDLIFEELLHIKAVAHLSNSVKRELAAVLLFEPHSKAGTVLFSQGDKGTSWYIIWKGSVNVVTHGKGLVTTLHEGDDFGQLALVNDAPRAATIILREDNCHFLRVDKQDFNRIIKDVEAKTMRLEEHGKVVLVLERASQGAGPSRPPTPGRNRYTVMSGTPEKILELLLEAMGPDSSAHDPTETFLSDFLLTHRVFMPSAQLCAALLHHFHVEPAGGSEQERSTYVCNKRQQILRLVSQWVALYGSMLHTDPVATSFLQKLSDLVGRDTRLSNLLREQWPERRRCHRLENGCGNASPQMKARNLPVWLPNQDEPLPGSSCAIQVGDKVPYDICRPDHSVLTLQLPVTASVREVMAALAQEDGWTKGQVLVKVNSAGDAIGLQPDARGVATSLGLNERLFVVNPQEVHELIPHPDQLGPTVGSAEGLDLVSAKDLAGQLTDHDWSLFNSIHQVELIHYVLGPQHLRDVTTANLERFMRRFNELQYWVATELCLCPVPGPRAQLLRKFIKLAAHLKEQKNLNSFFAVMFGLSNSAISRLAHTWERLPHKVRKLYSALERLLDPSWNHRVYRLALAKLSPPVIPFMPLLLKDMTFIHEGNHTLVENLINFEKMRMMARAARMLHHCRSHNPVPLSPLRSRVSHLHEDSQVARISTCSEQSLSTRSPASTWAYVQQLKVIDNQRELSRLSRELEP

## NCCCCNS(=O)(=O)c1cccc2c(Cl)cccc12
[1]
  Potency: 10 µM (active)

## CN1C2CC(OC(=O)C(CO)c3ccccc3)CC1C1OC12 (stereo unspecified)
[2]
  Potency: inactive
[3]
  activity change, negative = inhibition: -4.32% [at 12.7 µM]
[4]
  activation: 0.0134% [at 30.8 µM]

## NC[C@@H](O)c1ccc(O)c(O)c1
[5]
  outcome: inactive
[6]
  outcome: inactive
